Compound activity deposited in PubChem BioAssay by National Center for Advancing Translational Sciences (NCATS).
This is a sample that favours compounds with a hit; in the whole collection about 5.7% have one here.
HepG2 tox = qHTS for Inhibitors of TGF-b: Cytotox Counterscreen; HepG2 CAGA-GFP viability, ATP luminescence, 18 h; Potency, µM (highest dose often 46.1 µM), most hits filed as cytotoxic; hit rate 0.76% among 410,000
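CellTiter-Glo luminescence gave cytotoxicity after 18 hours at 37 degrees C. The cells were HepG2 CAGA-GFP in 1% FBS DMEM, stimulated with 500 pg/mL TGF-beta after compound addition. %Activity was normalised to no-cell wells (complete cell-killing) and DMSO (no toxicity), and curves were fitted and classified.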
TGFb inhibitor = qHTS for Inhibitors of TGF-b; HepG2 CAGA-GFP TGF-b/SMAD3 reporter, GFP fluorescence, 18 h; TGF-beta stimulated, 500 pg/mL final; hit rate 1.2% among 410,000; AID 588855, 2011; Potency, µM (titrated, usually from 46.1 µM), actives largely listed as inhibitors; also: nearly all actives have a fitted effect of over 65% in size
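Read-out: total well GFP (ex488/em500-530) summed from mean per-cell fluorescence. Cells: HEPG2 CAGA-GFP, 1% FBS DMEM, 18 h at 37 degrees C with 500 pg/mL final TGF-beta. Unstimulated wells served as the full-inhibition control; stimulated DMSO wells = 0%.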
ATXN2 expr inh = Primary qHTS for Inhibitors of ATXN expression; HEK-293 ATXN2-luciferase reporter, luminescence, 24 h; Potency, µM (top dose mostly 57 µM), usual class: inhibitors; hit rate 0.72% among 360,000; AID 1745845, 2022; also: nearly all actives have a fitted effect of over 55% in size
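qHTS (up to 57 uM final) was run with 24 h compound exposure of reporter cells at 37 °C. Each well was multiplexed: SteadyGlo luminescence measured ATXN2-luciferase expression after a fluorogenic Gly-Phe-AFC viability readout (25 uM final).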
ATXN viability = Viability Counterscreen for Primary qHTS for Inhibitors of ATXN expression; S2 cells (HEK-293 line with an ATXN2-luciferase reporter) viability, CellTiter-Fluor protease fluorescence, 24 h; Potency, µM (highest dose often 56.7 µM), usual class: cytotoxic; hit rate 0.49% among 400,000; AID 651635, 2014; also: nearly all actives have a fitted effect of over 40% in size
IL1B secr inh = qHTS for Inhibitors of Inflammasome Signaling: IL-1-beta AlphaLISA Primary Screen; THP-1 LPS/ATP IL-1B secretion, AlphaLISA, 16 h; stronger effect = lower value; activity change, % at 57.5 µM; hit rate 4.7% among 360,000; AID 743279, 2014; in the data active = activity change below about -50%; inconclusive = mostly about -30% to -49%
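Secreted IL-1B measured by AlphaLISA bead assay after 16 h compound exposure of THP-1 cells; compounds (final up to 57.5 uM) added 1 h before LPS (250 ng/mL) and ATP (1.25 mM) stimulation; lower signal means less secretion.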
A number is an active result; – = inactive; ? = inconclusive; · = not tested or not shown; [ ] = remark or other dose. Unless noted, calls follow the shape of the dose curve; as a rule, active = well fitted curve in the direction sought with a large enough effect; inconclusive = small, poorly fitted or top-dose-only effect, or another doubt; inactive = no such curve, though single readings can be large; an effect the other way counts as inactive or inconclusive.

SMILES	HepG2 tox	TGFb inhibitor	ATXN2 expr inh	ATXN viability	IL1B secr inh
CCc1ccc(NC(=O)CSc2nc3ncccc3[nH]2)cc1	–	–	·	·	·
Cc1ccc(S(=O)(=O)Nc2ccc(Cl)cc2)cc1NC(=O)c1cc2c(s1)CCCC2	–	13µM	–	?	-64
CN1CCN(C(=O)CCN2C(=O)/C(=C/c3cccc(Br)c3)SC2=S)CC1	–	18µM	–	?	-76
COc1ccc(OC)c(-c2csc(NC(=O)CSc3ccc([N+](=O)[O-])cc3)n2)c1	–	?	–[11.3 µM]	–	-69
O=C(CCN1C(=O)/C(=C/c2ccccc2)SC1=S)Nc1cccnc1	–	–	–	–	–
Cc1ccc(-c2c3c(=O)n(C)c(=O)n(C)c3c3n2-c2ccccc2NC3c2ccc(C)cc2O)cc1 (stereo unspecified)	–	6.3µM	?	?	·
Cn1nnc2c[n+](CC(=O)c3ccc4ccccc4c3)cc(Br)c21	–	?	?	?	-101
CCn1c(CN2CCCCC2)nc2cc(NC(=O)COc3cc(C)ccc3C(C)C)ccc21	–	–	–	–	·
Cc1cc(C=C2C(=O)c3ccccc3C2=O)c(C)n1-c1ccc(Cl)cc1	–	–	–	–	–
CCc1ccc(NC(=O)c2cnn(-c3c(C)cccc3C)c2C2CCN(C(=O)OC(C)(C)C)CC2)cc1	–	–	–	–	·
Cc1cc(N/N=C/c2ccc(O)cc2O)nc(-c2ccccc2O)n1	–	?	?	?	-77
O=c1cc(-c2ccccc2)c2ccc(O)cc2o1	–	–	–	·	-59.6
C/C(=N\NC(=O)C12CCC(C)(C(=O)O1)C2(C)C)c1ccccc1O (stereo unspecified)	–	?	28µM	–	–
Cc1oc(-c2ccc(Cl)cc2)nc1CS(=O)CC(=O)NCCN1CCCCCC1 (stereo unspecified)	–	?	·	–	–
C/C(=N\NC(=O)c1ccc(CN2CCc3ccccc3C2)cc1)c1ccccc1O	–	?	16µM	–	–
Cc1oc2ccc(O)c(CN(C)Cc3ccccc3)c2c1C(=O)Nc1cccc(C(F)(F)F)c1	10µM	?	·	·	·
CCC(=O)NC(c1cccs1)c1cc(Cl)c2cccnc2c1O (stereo unspecified)	–	?	·	–	–
CCOc1cc(CNc2ccc(S(N)(=O)=O)cc2)cc(Cl)c1OC	–	–	–	–	–
CCN(CC)CCn1c2c(c(SCC(=O)Nc3cccc4ccccc34)nc1=O)CCC2	–	–	–	–	-90
COc1cc(/C=N/NC(=O)c2sc(N)c(C#N)c2C)ccc1O	–	?	–	–	-90
O=C(Nc1ccc2nn(-c3ccc(F)cc3)nc2c1)c1cccc2c(Cl)cccc12	–	–	–	–	·
CCOc1ccc(OCCC(=O)OCC(=O)N2CCN(S(=O)(=O)c3ccc(C)cc3)CC2)cc1	–	–	–	?	-73
Cc1nn(C)c(C)c1CNC(=O)c1cnn2c1NC(c1ccccc1)CC2C(F)(F)F (stereo unspecified)	–	–	–	–	–
CC(Oc1ccc(Cl)cc1)C(=O)Nc1ccccc1N1CCOCC1 (stereo unspecified)	–	–	–	–	–
Cc1cc(C(=O)CSc2nnc(-c3cccs3)n2Cc2ccccc2)c(C)n1C	–	?	–	–	?
SMILES	HepG2 tox	TGFb inhibitor	ATXN2 expr inh	ATXN viability	IL1B secr inh
COc1cc(NC(=O)c2cccc(Cl)c2)c(OC)cc1NC(=O)CN1CCOCC1	–	–	–	?	–
C=CCC[C@@H](Cc1ccc(F)cc1)C(=O)OC[C@@H](NC(=O)[C@@H](CC=C)CC(=O)N[C@@H](CO)Cc1ccccc1)C(C)(C)C	–	?	?	22µM	?
Cc1cccc(COCC(CC(C)C)N2CCN(C(=O)c3ccc(C(F)(F)F)cc3)CCC2=O)c1 (stereo unspecified)	–	?	–	?	-54
CC(=O)Nc1ccc2c(c1)CCc1ccccc1-2	–	–	–	–	–
Brc1ccc(OCCOCCN2CCOCC2)cc1	–	–	–	–	–
O=c1cc(-c2ccccc2Cl)oc2c([N+](=O)[O-])c(O)cc(O)c12	–	12.6µM	?	–	-74.0
O=C(Cn1ccccc1=S)c1ccc(Cl)c(Cl)c1	–	–	–	–	-81
Clc1cccc(Nc2nc(-c3ccncc3)cs2)c1	–	–	–	·	-60.6
Cc1cc(Cl)ccc1OCC(=O)N1CCCN(C(=O)COc2ccc(Cl)cc2C)CC1	–	?	–	–	?
CN1Cc2c(N3CCOCC3)nc3sc(C(=O)c4ccc(Br)cc4)c(N)c3c2CC1(C)C	10µM	?	?	·	·
CCOc1ccc(S(=O)(=O)NCC(c2ccc(N(C)C)cc2)N2CCCC2)cc1 (stereo unspecified)	–	–	·	·	·
Cc1ccc(-n2c(SCC(=O)N/N=C/c3ccc(C)s3)nnc2-c2ccccc2)cc1	–	–	–	–	-57
CCOc1ccc(Cn2c(CNS(=O)(=O)c3cccs3)nc3cccnc32)cc1	–	–	·	·	·
O=C(NC[C@@H]1CCCN2CCCC[C@H]12)c1cnn(-c2nccc(-c3ccco3)n2)c1C1CC1	·	·	·	–	·
CC1(C(=O)Nc2cnc3ccccc3c2)CCN1C(=O)c1ccccc1CCc1ccccc1 (stereo unspecified)	–	?	20µM	–	–
O=S(=O)(NCc1ccccc1)c1ccccc1Br	–	?	–	–	–
O=C(Cc1ccccc1)Nc1cccc(N2C(=O)C=CC2=O)c1	–	?	–	–	-67
COc1ccc(OCCOC(=O)C(C)NS(=O)(=O)c2ccc(NC(C)=O)cc2)cc1 (stereo unspecified)	–	–	·	–	-77.1
COc1cccc(OC)c1C(=O)Nc1ccccc1N1CCCCC1	–	?	–	–	-50.5
O=C(c1ccc(-c2ccccc2Cl)o1)N1CCC1	–	–	–	–	–
CCN(CC)c1ccc(NC(=O)c2cc(C)nc3c2c(C)nn3-c2ccc(C)cc2)c(C)c1	–	–	–	–	·
C=C(C)C1CCC2(C(=O)O)CCC3(C)C(CCC4C5(C)C(C=O)C(O)C(C)(C)C5CCC43C)C12 (stereo unspecified)	–	13µM	?	?	–
O=[N+]([O-])c1ccc(/C=[N+](\[O-])[C@@H]2CCCC[C@@H]2/[N+]([O-])=C/c2ccc([N+](=O)[O-])o2)o1	–	7.1µM	?	·	-92
O=C1[C@H]2CCCC[C@H]2C(=O)N1CCCCN1CCN(c2nsc3ccccc23)CC1	–	?	?	?	-65.0
Cc1oc2ncn(C)c(=O)c2c1C(=O)NCCCN(Cc1ccccc1)C(C)C	–	–	–	–	·
COc1ccc(/C=C/c2ccc3cccc(O)c3n2)c(OC)c1OC	–	?	·	–	-90.8
Cc1c(Cl)ccc2c1NC(=O)[C@]21N[C@@H](Cc2ccccc2)[C@H]2C(=O)N(c3ccc(F)cc3)C(=O)[C@H]21	–	10µM	–	?	–
C=C1CCC[C@]2(C)C[C@H]3OC(=O)C(CNC(C)CCCC(C)C)[C@H]3CC12 (stereo partly specified)	–	11µM	?	?	-99
Cc1cc(/C=C/c2ccnc3ccccc23)ccc1N(C)C	–	–	·	·	·
